Screening data: PubChem, National Center for Advancing Translational Sciences (NCATS)
In the library only some 1.9% were active in any assay of this set; here they are far more common.
a7 integrin act: integrin-mediated muscular dystrophy alleviation activation. alpha7betagal myoblasts, beta-gal FDG fluorescence, 48 h. Potency, µM (doses to about 38.3 µM), for the others: at the top dose activation, hits mostly activators. 350,000 compounds, 0.064% hits. AID 624291;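 note: potency is the fitted concentration of half-maximal effect; 100% = response of the positive control SU9516; nearly all actives have a fitted effect of over 60% in size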
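Alpha7betagal+/- myoblasts (passage 13) were plated 16-24 hr, then exposed to compounds (1:260 dilution of DMSO stock) for 48 hours at 37C. After MPER lysis, β-galactosidase reporter activity was read as FDG fluorescence (ex 480/em 540) after 30 minutes.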
ClpP mod: qHTS Assay for Activators of ClpP | purified B. subtilis ClpP, FRET peptide cleavage, 20 min | Potency, µM (titrated, usually from 57.5 µM), inactives show at the highest dose activity change, negative = active | AID 651965, 2013 | ATP-dependent Clp protease proteolytic subunit (Bacillus subtilis (strain 168)), P80244 | 340,000 compounds, 1.9% hits; active = well fitted falling curve with a large enough effect; inconclusive = small, poorly fitted or top-dose-only effect; inactive = no such curve, though single readings can be large or run the other way; note: potency is the fitted concentration of half-maximal effect; the source files actives as falling curves though it sought activators and does not explain the sign; nearly all actives have a fitted effect of over 65% in size
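ClpP 10 microg/mL final, pH 8 Tris/KCl buffer with BSA, glycerol, Tween-20; compound pinned in; FRET-FV substrate; RT 20 min; Ex320/Em430; ΔFRET vs ADEP 5.8 microM, DMSO, no enzyme.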
PKM2 activator: activators of human pyruvate kinase M2 | 260,000 compounds, 0.34% hits | AID 1631 | purified PKM2, Kinase-Glo ATP luminescence, activation; response scale: 0% is enzyme alone, no compound | Potency, µM (top dose mostly 57.5 µM), for the others: top-dose activation, actives largely listed as activators; note: potency is the fitted concentration of half-maximal effect; % is set by controls: 0 for no effect and ±100 for the full control effect; nearly all actives have a fitted effect of over 55% in size
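Purified hPK-M2 (>95% pure) converted ADP (0.1 mM final) to ATP with 0.5 mM PEP in 50 mM imidazole pH7.2, KCl, MgCl2, Tween 20, BSA; 1 h at room temperature. ATP detected by Kinase-Glo luminescence.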
Pin1 inhibitor: inhibitors of human Pin1. Q13526. Pin1 FP peptide displacement, HiFluor488, 10 min. Potency, µM (top dose mostly 115 µM), without a hit: at the highest dose activity, negative = inhibition, hits mostly inhibitors. 390,000 compounds, 0.009% hits; active = well fitted inhibition curve with a large enough effect in the polarisation, with a control signal flat, not every such curve was filed as active; inconclusive = small, poorly fitted or top-dose-only effect, or effect the other way, or a change in a side signal; inactive = no such curve, though single readings can be large or run the other way; the % refers to the polarisation; note: potency is the fitted concentration of half-maximal effect; % is set by controls: 0 for no effect and ±100 for the full control effect
Target sequence (Q13526 whole entry, looked up): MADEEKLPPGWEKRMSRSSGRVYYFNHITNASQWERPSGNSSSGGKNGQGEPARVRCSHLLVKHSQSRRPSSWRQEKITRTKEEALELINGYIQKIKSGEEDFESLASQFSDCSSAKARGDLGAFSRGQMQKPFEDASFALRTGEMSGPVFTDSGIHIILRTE
USP2a block: USP2a (human) protease inhibition; O75604; USP2 core, Ub-CHOP2 coupled fluorogenic reporter, 485/531; Potency, µM (titrated, usually from 38.3 µM), for the others: at the top dose activity change, negative = inhibition, hits mostly inhibitors; 330,000 compounds, 0.01% hits; AID 463254;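 note: potency is the fitted concentration of half-maximal effect; plate controls were DMSO wells for no effect and full inhibition by NEM control for full effect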
Target sequence (O75604 whole entry, looked up): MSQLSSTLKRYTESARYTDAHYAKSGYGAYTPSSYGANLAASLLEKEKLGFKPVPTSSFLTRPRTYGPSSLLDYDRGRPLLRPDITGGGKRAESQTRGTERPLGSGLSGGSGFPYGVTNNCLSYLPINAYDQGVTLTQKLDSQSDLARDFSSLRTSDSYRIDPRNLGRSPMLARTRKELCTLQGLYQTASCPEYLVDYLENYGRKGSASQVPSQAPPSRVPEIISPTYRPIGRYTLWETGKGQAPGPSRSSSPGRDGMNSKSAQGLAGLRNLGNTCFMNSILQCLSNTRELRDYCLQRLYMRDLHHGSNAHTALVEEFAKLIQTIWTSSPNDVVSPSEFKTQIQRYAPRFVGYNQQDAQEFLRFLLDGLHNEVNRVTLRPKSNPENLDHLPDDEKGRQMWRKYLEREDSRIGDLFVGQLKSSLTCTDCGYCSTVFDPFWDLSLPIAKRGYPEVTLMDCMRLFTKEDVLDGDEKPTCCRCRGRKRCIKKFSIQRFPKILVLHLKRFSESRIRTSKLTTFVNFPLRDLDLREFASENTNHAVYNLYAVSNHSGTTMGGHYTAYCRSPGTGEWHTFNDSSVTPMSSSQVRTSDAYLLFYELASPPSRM
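Deubiquitinase activity read as fluorescence (485/531 nm) after Ub-CHOP2 cleavage activates the enterokinase reporter on its substrate; USP2 core 10nM, Ub-CHOP2 and substrate 25nM each, 30min compound preincubation then 60min RT; data normalized to NEM, curves fitted.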
IL-2 act: IL-2 activation. IL-2 activation reporter assay, cell-based qHTS; stimulated with anti-CD3/CD4/CD28 beads; in transgenic mouse T cells. activation, % (series mostly up to about 46 µM). 360,000 compounds, 0.065% hits; in the data active = activation above about 50%; inconclusive = mostly about 30% to 49%; note: 0% is about no effect
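Quantitative HTS in unstimulated transgenic mouse T cells, with memory T cells as non-tolerant control and PMA/ionomycin as tolerance-bypass control. Compound pretreatment lasted 60 minutes before 18 h bead stimulation; EGFP/DsRed fluorescence read.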
* = called active by the depositor; ? = inconclusive; nt = no result given; [ ] = remark or other dose. Unless noted, calls come from the whole dose curve; as a rule, active = well fitted curve in the direction sought with a large enough effect; inconclusive = small, poorly fitted or top-dose-only effect, or another doubt; inactive = no such curve, though single readings can be large; an effect the other way counts as inactive or inconclusive.

SMILES	a7 integrin act	ClpP mod	PKM2 activator	Pin1 inhibitor	USP2a block	IL-2 act
O=C(c1ccccc1Cl)n1nc(-c2cccnc2)nc1NCc1ccc(F)cc1	nt	0.3%	nt	8.1%	nt	nt
Cc1ccc(-n2nc3ccc(NC(=O)c4ccc5c(c4)OCO5)cc3n2)cc1	0.9%	14.1µM*	-0.5%	6.7%	-1.6%	-2.4
Cc1ccc(-c2csc3nc(C)n(-n4c(C)ccc4C)c(=O)c23)o1	-17.8%	-2.8%	14.1µM*	12.9%	-0.5%	0.9
O=C(C[N+]12CN3CN(CN(C3)C1)C2)c1ccc(Br)cc1	nt	-3.0%	nt	nt	nt	nt
CCc1ccc(-n2nc(CO)c(C(=O)NC)n2)cc1	nt	14.1µM*	nt	-4.1%	nt	nt
Cc1c(Cc2ccccc2)c(=O)oc2c(O)c(O)ccc12	-28.1%	nt	20µM*	?	-1.9%	-0.4
CN(c1cccc(F)c1)c1cc2c(c3c1ccn3C)C1CCC2C1 (stereo unspecified)	nt	8.91µM*	nt	nt	nt	0.2
C=C(C)COc1ccc2c(CC)cc(=O)oc2c1C	-13.7%	12.6µM*	-1.5%	18.0%	1.6%	-0.1
COc1ccc(-c2nc(CS(=O)CC(=O)NCCCN3CC(C)CC(C)C3)c(C)o2)cc1OC (stereo unspecified)	4.7%[7.66 µM]	28.2µM*	0.6%	5.2%	-1.0%	-1.1
O=C(NC1CCCCC1)N(CCO)Cc1cc2cc3c(cc2[nH]c1=O)OCCO3	-8.5%	?	7.0%	1.9%	3.5%	-1.9
O=C(OCC#CCSc1nnc(-c2cccc3ccccc23)o1)c1sc2ccccc2c1Cl	nt	nt	nt	8.4%	nt	nt
COc1ccc(-c2nc(CS(=O)CC(=O)NCCc3ccccc3)c(C)o2)cc1OC (stereo unspecified)	nt	15.8µM*	nt	0.4%	nt	nt
Cc1ccc([N+](=O)[O-])c(OCCn2cnc3ccccc32)c1	4.0%	0.0%	8.91µM*	6.2%	-0.6%	-3.3
CCOc1ccc2oc(-c3ccccc3)c(C(=O)N3CCN(C)CC3)c2c1	12.1%	11.2µM*	1.2%	-1.7%	-6.8%	-1.2
Cc1c(OCC(=O)OC(C)C)ccc2c3c(c(=O)oc12)CCC3	-4.6%	31.6µM*	-1.3%	-4.9%	0.7%	-1.9
COc1ccc(C(=O)CC(=O)c2ccc(OC)cc2)cc1	3.7%	0.4%	2.6%	-1.6%	3.7%	-1.1
Cc1ccc(CN(C)C(=O)c2ccc(S(=O)(=O)N(C)c3ccccc3)cc2)o1	-30.2%	nt	nt	-19.5%	1.6%	-0.6
COc1cc(Nc2ncc3c(n2)CCN(Cc2ccc(OC(C)C)c(OC)c2)C3)cc(OC)c1	nt	-2.0%	nt	?	nt	nt
COC(=O)N1C2=C(c3ccccc3[C@@H]1CC(=O)Nc1ccc(Br)cc1)[C@@H]1C(=O)N(c3ccccc3)C(=O)[C@@H]1[C@H](C)C2	nt	nt	-5.7%[11.5 µM]	nt	nt	nt
Cc1ccc2nc(Cl)cc(=O)n2c1	8.0%	28.2µM*	nt	-12.8%	nt	-4.3
CCN(CC)c1nc(N)c2c(N)nc(OC)cc2c1C#N	12.2%	4.4%	nt	?	nt	-0.3
Cc1ccc2c(c1C)NC(C(=O)O)C1CC=CC21 (stereo unspecified)	9.8%	-7.3%	-8.4%	7.57µM*	-2.7%	-2.7
CN1C(=O)/C(=C/c2cn(CC(=O)NCc3ccco3)c3ccccc23)NC1=S	nt	nt	7.94µM*	nt	0.8%	nt
CCOc1ccc(CCNC(=O)c2cc3cccc4c3n2CCS4)cc1	nt	22.4µM*	nt	33.2%	nt	nt
Cc1ccc(NC(=O)C(Nc2ccccc2)c2ccccc2)cc1 (stereo unspecified)	14.1%	nt	1.4%	-1.2%	4.0%	0.2
SMILES	a7 integrin act	ClpP mod	PKM2 activator	Pin1 inhibitor	USP2a block	IL-2 act
O=C(OCC#CCSc1nnc(-c2ccc(F)cc2)o1)c1ccc(F)cc1	nt	nt	nt	4.5%	nt	nt
COc1ccccc1-c1nc(C#N)c(N2CCN(c3ccccc3)CC2)o1	17.0%	28.2µM*	-0.6%	10.8%	2.8%	0.2
COCCn1c(SCC(=O)Nc2ccccc2)nc2c1c(=O)[nH]c(=O)n2C	16.9%	-0.1%	6.31µM*	-3.1%	0.4%	-2.6
COc1ccc(-c2ccc3ncnc(NCC4CCCO4)c3c2)cc1OC (stereo unspecified)	nt	nt	nt	-1.6%	nt	nt
Cc1ccc(C)c(N2CCN(c3nc4ccccc4c(=O)n3-c3ccc(Cl)cc3)CC2)c1	nt	-3.5%	nt	-0.5%	nt	nt
Cn1c(=O)[nH]c(=O)c2c1nc(Br)n2C/C=N/NC(=O)c1ccccc1	-10.9%	nt	-2.3%	-7.3%	-2.6%	0.2
COc1ccc(NC(=O)CCc2nnc3n(CC(C)C)c(=O)c4ccccc4n23)cc1	nt	-2.1%	nt	-4.2%	nt	nt
COc1cc(OC)c(OC)cc1/C=N/NC(=S)NCC1CCCO1 (stereo unspecified)	-12.3%	31.6µM*	-0.7%	-2.2%	-1.3%	-1.7
CCc1ccc(-n2c(CCC(=O)O)ccc2-c2cccs2)cc1	nt	-15.2%	nt	14.2%	nt	nt
COc1ccccc1CNc1cc(-c2ccccc2)ccc1OC	5.9%	25.1µM*	-7.5%	-3.6%	0.9%	-0.2
CCC(=O)c1ccc(OCC(=O)Nc2nc(C)cs2)cc1	-5.2%	0.4%	nt	-8.7%	0.1%	-0.5
CN=c1scc(-c2ccccc2F)n1/N=C/c1ccc[nH]1	2.6%	nt	-21.0%	57.5%	0.9%	0.0
Cc1ccccc1-c1nc(C#N)c(N2CCC(C)CC2)o1	25.5%	3.5%	nt	-2.4%	1.9%	-1.7
CCCCCC(=O)NNC(=O)c1ccc(F)cc1	13.0%	2.82µM*	-3.0%	-5.2%	3.6%	-0.2
Nc1nc(N)c2c(OCc3ccc(C(F)(F)F)cc3)cccc2n1	nt	4.5%	nt	nt	nt	nt
Nc1cc(C(=O)O)ccc1Nc1ccccc1	11.4%	10µM*	8.9%	?	0.3%	-3.1
COCCN1C2=C(C(=O)CC(C)(C)C2)C(c2ccc(OC)c(OC)c2)C2=C1CC(C)(C)CC2=O	-13.4%	10µM*	-6.7%	-10.7%	0.0%	-0.7
N#Cc1nc(Nc2ccccc2)nc(NC2CCCC2)n1	nt	nt	nt	-4.1%	nt	nt
COc1ccc2cc3cc(C(=O)NCc4ccc5c(c4)OCO5)oc3nc2c1	-6.8%	14.1µM*	-2.6%	?	2.7%	0.1
